Assay [1] is described as follows: qHTS assay to identify small molecule agonists of the peroxisome proliferator-activated receptor delta (PPARd) signaling pathway - cell viability counter screen (AID 743211). Also: nearly all actives have a fitted effect of over 55% in size. An outline of the steps:
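In the same wells used for beta-lactamase reporter measurement, cytotoxicity is scored by CellTiter-Glo. HEK293H PPARd-bla cells receive compound for 17 h at 37C following a 5 h settling period.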

The target of assay [2] is Peroxisome proliferator-activated receptor delta (Homo sapiens) (UniProt Q03181). As to the kind of experiment: qHTS assay to identify small molecule agonists of the peroxisome proliferator-activated receptor delta (PPARd) signaling pathway (AID 743212; calls by dose curve;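 also: HEK293H cells with PPARd UAS beta-lactamase reporter GeneBLAzer system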). Summed up: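 Beta-lactamase reporter read by fluorescence (LiveBLAzer B/G FRET, 2 h, room temperature). Test agents, in DMSO, incubated at 37 C with PPARd-bla HEK293H cells.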

Assay [3] in a line: qHTS assay to identify small molecule antagonists of the peroxisome proliferator-activated receptor delta (PPARd) signaling pathway - cell viability counter screen (AID 743213). Also: nearly all actives have a fitted effect of over 50% in size. Summed up:
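HEK293H PPARd UAS-bla cells, 5 h pre-incubation, compound + L165041 300 nM final, 17 h 37 C; B/G FRET substrate 2 h RT; then CellTiter-Glo 30 min RT, luminescence.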

Assay [4] concerns the target Peroxisome proliferator-activated receptor delta (Homo sapiens) (UniProt Q03181). As to the kind of experiment: qHTS assay to identify small molecule antagonists of the peroxisome proliferator-activated receptor delta (PPARd) signaling pathway (AID 743215; active = well fitted inhibition curve with a large enough effect in the signal ratio in the repeat runs, not every such curve was filed as active; the % refers to the signal ratio;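 also: cells stimulated with agonist L165041 at 300 nM final during compound exposure; series mostly up to about 62 µM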). An outline of the steps: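 Plated HEK293H PPARd-bla cells rested 5 h at 37 C and 5% CO2. Compound, then agonist L165041 at 300 nM final, was added; 17 h at 37 C followed. Substrate loading, 2 h room temperature, fluorescence measured.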

Assay [5] has as its target Bile acid receptor (Homo sapiens) (UniProt Q96RI1). Nature of the assay: qHTS assay to identify small molecule antagonists of the farnesoid-X-receptor (FXR) signaling pathway (AID 743217; active = well fitted inhibition curve with a large enough effect in the signal ratio in the repeat runs, not every such curve was filed as active; the % refers to the signal ratio). Summed up:
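Screen of the Tox21 10K library in quantitative HTS format using FXR-UAS-bla HEK 293T reporter cells. Agonist chenodeoxycholic acid, 50 uM final, added with compounds; 16 h incubation at 37 °C; beta-lactamase FRET fluorescence measured.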

Assay [6] is described as follows: qHTS assay to identify small molecule agonists of the farnesoid-X-receptor (FXR) signaling pathway - cell viability counter screen (AID 743218). Also: nearly all actives have a fitted effect of over 45% in size. Also: potency is read from the fitted curve at half-maximal effect. Summed up: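 Viability of FXR-bla HEK 293T cells is measured by ATP-based CellTiter-Glo luminescence following 16 h compound treatment at 37 C and a prior 2 h room-temperature beta-lactamase substrate step.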
Assay [7] deals with Bile acid receptor (Homo sapiens) (UniProt Q96RI1). Nature of the assay: qHTS assay to identify small molecule agonists of the farnesoid-X-receptor (FXR) signaling pathway (AID 743220; active = well fitted activation curve with a large enough effect in the signal ratio in the repeat runs, not every such curve was filed as active; the % refers to the signal ratio). An outline of the steps:
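FXR-UAS-bla HEK 293T cells carrying a UAS-driven beta-lactamase reporter were plated for 5 h at 37C/5% CO2, then exposed to DMSO-dissolved Tox21 10K compounds for 16 h at 37C. A LiveBLAzer B/G FRET substrate was loaded for 2 h at room temperature before fluorescence reading.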

Assay [8] can be described thus: qHTS assay to identify small molecule antagonists of the farnesoid-X-receptor (FXR) signaling pathway - cell viability counter screen (AID 743221; active = well fitted cell-killing curve with a large enough effect in the repeat runs, not every such curve was filed as active; also: nearly all actives have a fitted effect of over 50% in size). An outline of the steps:
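Here viability was scored by luminescence after CellTiter-Glo addition to wells already read for beta-lactamase. Prior treatment: compound plus CDCA (50 uM final), 16 h, 37 C, HEK 293T FXR-bla cells.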

Assay [9] can be described thus: qHTS assay to identify small molecule agonists of the vitamin D receptor (VDR) signaling pathway - cell viability counter screen (AID 743224). Also: series mostly up to about 63 µM; nearly all actives have a fitted effect of over 50% in size. Summed up:
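Compounds were pin-transferred onto VDR-bla cells plated 4 h earlier; following 16 h incubation at 37C, cell viability was quantified by CellTiter-Glo luminescence after 30 min at room temperature.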

The nature of assay [10]: qHTS assay to identify small molecule agonists of the NFkB signaling pathway (AID 1159509; active = well fitted curve in the direction sought with a large enough effect in the signal ratio in the repeat runs, not every such curve was filed as active; the % refers to the signal ratio; also: series mostly up to about 61 µM). Summed up: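 Beta-lactamase reporter assay run in quantitative high-throughput format on an NF-kB-responsive ME-180 line, with 5 hr compound treatment and a FRET-based blue/green fluorescence readout.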
A short description of assay [11]: qHTS assay to identify small molecule agonists of the endoplasmic reticulum stress response signaling pathway (AID 1159516; active = well fitted activation curve with a large enough effect in the signal ratio in the repeat runs, not every such curve was filed as active; the % refers to the signal ratio). An outline of the steps:
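Using a HeLa line with an ESRE-driven beta-lactamase gene, agonist activity was measured by FRET substrate fluorescence (460 and 530 nm emission) after cells were treated with compounds for 5 hr at 37 C and 5% CO2.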

Assay [12] can be described thus: qHTS assay to identify small molecule agonists of the endoplasmic reticulum stress response signaling pathway - cell viability counter screen (AID 1159517; calls by dose curve;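 also: HeLa cells carrying an ER stress response element beta-lactamase reporter; series mostly up to about 61 µM; nearly all actives have a fitted effect of over 50% in size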). An outline of the steps:
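Cytotoxicity of test compounds toward ESRE-bla HeLa cells was assessed after 5 hr exposure. The luminescent CellTiter-Glo signal was measured 30 min after reagent addition.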

Assay [13] is described as follows: qHTS assay to identify small molecule antagonists of the retinoid-related orphan receptor gamma (ROR-gamma) signaling pathway - cell viability counter screen (AID 1159520). Also: nearly all actives have a fitted effect of over 50% in size. An outline of the steps: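 Tet-on ROR gamma CHO cells (1,000/well) were plated 4 hr, given compounds in DMSO for 2 hr at 37 C, then induced with 1 uM final doxycycline for 16 hr. Viability was read as ATP by CellTiter-Glo luminescence after 30 min.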

Assay [14] has as its target Nuclear receptor ROR-gamma (Homo sapiens) (UniProt P51449). As to the kind of experiment: qHTS assay to identify small molecule antagonists of the retinoid-related orphan receptor gamma (ROR-gamma) signaling pathway (AID 1159521). Summed up:
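Test compounds were applied to Tet-on RORγ CHO cells 2 h ahead of doxycycline hyclate (1 uM final). Luciferase reporter activity was quantified by luminescence after 16 h at 37 C and 5% CO2.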

Assay [15] can be described thus: qHTS assay to identify small molecule agonists of the AP-1 signaling pathway - cell viability counter screen (AID 1159525; calls by dose curve; also: nearly all actives have a fitted effect of over 55% in size). An outline of the steps:
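Each titration point was normalised to DMSO and tetra n-octyl ammonium bromide controls. The read was Cell Titer Glo luminescence after 30 min at RT, following 5 h compound exposure of ME-180 AP-1-bla cells at 37 °C.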

The nature of assay [16]: qHTS assay to identify small molecule agonists of the AP-1 signaling pathway (AID 1159526; calls by dose curve).
The target in assay [17] is Vitamin D3 receptor (Homo sapiens) (UniProt P11473). Nature of the assay: qHTS assay to identify small molecule agonists of the vitamin D receptor (VDR) signaling pathway (AID 743222; calls by dose curve). An outline of the steps:
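Fluorescence from cleaved LiveBLAzer B/G FRET substrate served as readout. VDR-bla cells had been treated 16 h at 37C with test compounds in DMSO, following a 4 h settling period, and substrate was loaded for 2 h at RT.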

A short description of assay [18]: qHTS assay to identify small molecule antagonists of the vitamin D receptor (VDR) signaling pathway - cell viability counter screen (AID 743225). Also: nearly all actives have a fitted effect of over 50% in size. An outline of the steps:
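Compounds were pinned onto VDR-bla HEK 293T cells together with 1-alpha,25-dihydroxyvitamin D3 at 3 nM final. After 16 h at 37C and 5% CO2 plus the reporter readout, cell viability was measured by CellTiter-Glo luminescence (30 min, room temperature).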

Assay [19] addresses Vitamin D3 receptor (Homo sapiens) (UniProt P11473). As to the kind of experiment: qHTS assay to identify small molecule antagonists of the vitamin D receptor (VDR) signaling pathway (AID 743223; active = well fitted inhibition curve with a large enough effect in the signal ratio in the repeat runs, not every such curve was filed as active; the % refers to the signal ratio). Summed up:
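Inhibition of agonist-driven VDR signalling is scored in VDR-bla cells: 3 nM final 1alpha,25-dihydroxyvitamin D3 plus compound, 16 h at 37C, then beta-lactamase detection by FRET substrate fluorescence after 2 h.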

The structures appear in SMILES notation. Records with an inconclusive call do not appear. Unmarked numbers belong to inactive results. Activity calls are given as the source filed them. Unless noted, calls follow the shape of the dose curve; as a rule, active = well fitted curve in the direction sought with a large enough effect in the repeat runs; inconclusive = weak or mixed curves; inactive = no such curve, though single readings can be large; an effect the other way counts as inactive or inconclusive.

Bile acid receptor (Homo sapiens), sequence (Q96RI1 whole entry, looked up): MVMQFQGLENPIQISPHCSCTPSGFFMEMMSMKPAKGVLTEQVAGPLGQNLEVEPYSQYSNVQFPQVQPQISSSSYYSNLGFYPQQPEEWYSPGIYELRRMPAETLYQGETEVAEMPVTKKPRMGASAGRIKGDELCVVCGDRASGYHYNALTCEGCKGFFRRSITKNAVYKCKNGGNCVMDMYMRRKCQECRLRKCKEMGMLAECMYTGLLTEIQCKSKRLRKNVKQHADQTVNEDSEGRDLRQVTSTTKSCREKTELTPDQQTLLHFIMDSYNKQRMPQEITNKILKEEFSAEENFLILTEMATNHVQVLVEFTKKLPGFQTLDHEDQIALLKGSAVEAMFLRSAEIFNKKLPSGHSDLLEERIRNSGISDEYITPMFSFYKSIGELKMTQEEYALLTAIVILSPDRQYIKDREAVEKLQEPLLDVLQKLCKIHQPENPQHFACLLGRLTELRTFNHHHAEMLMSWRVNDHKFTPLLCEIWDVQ
Peroxisome proliferator-activated receptor delta (Homo sapiens), sequence (Q03181 whole entry, looked up): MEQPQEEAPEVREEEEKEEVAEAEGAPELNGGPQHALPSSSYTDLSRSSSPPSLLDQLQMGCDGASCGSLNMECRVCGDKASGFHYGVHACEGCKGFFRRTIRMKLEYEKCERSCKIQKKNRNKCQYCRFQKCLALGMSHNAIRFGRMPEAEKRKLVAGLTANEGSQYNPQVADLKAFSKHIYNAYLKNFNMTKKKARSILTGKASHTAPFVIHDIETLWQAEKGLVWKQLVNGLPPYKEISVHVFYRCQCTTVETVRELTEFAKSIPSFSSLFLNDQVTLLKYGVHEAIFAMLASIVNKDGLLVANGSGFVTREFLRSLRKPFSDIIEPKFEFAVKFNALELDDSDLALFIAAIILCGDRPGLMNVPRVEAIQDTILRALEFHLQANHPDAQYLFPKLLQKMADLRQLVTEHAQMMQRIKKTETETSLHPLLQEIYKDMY
Vitamin D3 receptor (Homo sapiens), sequence (P11473 whole entry, looked up): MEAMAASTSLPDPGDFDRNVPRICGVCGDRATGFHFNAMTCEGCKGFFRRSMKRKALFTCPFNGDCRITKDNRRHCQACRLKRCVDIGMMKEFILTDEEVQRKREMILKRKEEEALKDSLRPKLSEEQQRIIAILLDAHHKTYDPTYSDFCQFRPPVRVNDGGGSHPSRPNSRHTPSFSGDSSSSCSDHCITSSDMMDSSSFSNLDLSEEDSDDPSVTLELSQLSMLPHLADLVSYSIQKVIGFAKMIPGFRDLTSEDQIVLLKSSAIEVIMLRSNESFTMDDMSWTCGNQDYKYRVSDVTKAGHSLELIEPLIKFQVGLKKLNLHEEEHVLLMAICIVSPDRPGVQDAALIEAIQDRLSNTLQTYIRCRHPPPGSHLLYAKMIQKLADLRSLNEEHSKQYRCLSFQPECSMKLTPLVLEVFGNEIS

As to `O=C1c2ccccc2-c2ccccc21`, the compound was classed as inactive in assay [1], in assay [2], in [3], in [4], in [5] and in assay [7]. For the same compound, the call in assay [8], in [9], in assay [10], in assay [11], in assay [12] and in assay [13] was inactive. Moreover, the compound was called inactive in assay [14], in assay [15] and in assay [16]. Besides, in assay [6], the Potency entry is “inactive”.
With `CCCCCCCCCCCCC`, the compound was classed as inactive in assay [2], in assay [5], in [7], in assay [8], in [17] and in assay [9]. Besides, the result in [10], in assay [11], in [12], in assay [13], in assay [15] and in assay [16] was inactive.
With `CCN(CC)C(=O)C1CN2CCc3cc(OC)c(OC)cc3C2CC1OC(C)=O` (centres undefined), the compound was called inactive in assay [1], in [2], in [3], in [4], in assay [5] and in [7]. Also, the compound was called inactive in assay [8], in assay [9], in assay [18], in assay [10], in assay [12] and in assay [13]. In addition, the call in assay [14], in assay [15] and in [16] was inactive. In assay [6], the Potency is 237 nM (active).
Consider `C=CCOC(=O)c1ccc(C(=O)OCC=C)c(C(=O)OCC=C)c1`, for which the compound was classed as inactive in assay [1], in assay [2], in [3], in assay [4], in assay [8] and in assay [17]. Moreover, the compound was called inactive in assay [19], in assay [9], in [18], in [10], in [11] and in [12]. Besides, the compound was classed as inactive in assay [13], in assay [14], in [15] and in assay [16]. Further, the Potency result in assay [6] was “inactive”.
In the case of `Cc1ccc2c(c1)c1c3n2CCNC3CCC1` (centres undefined), the result in assay [1], in [5], in assay [7], in assay [8], in assay [19] and in assay [9] was inactive. In addition, the compound was called inactive in assay [18], in [10], in assay [11], in assay [12], in assay [13] and in [14]. In addition, the outcome in [15] and in assay [16] was inactive. In [6], the Potency result is “inactive”.
Consider `NS(=O)(=O)c1cc2c(cc1Cl)NC(C(Cl)Cl)NS2(=O)=O` (centres undefined), for which the call in assay [1], in assay [2], in assay [3], in assay [5], in assay [7] and in [8] was inactive. Also, the outcome in assay [17], in assay [9], in assay [18], in assay [10], in [11] and in assay [12] was inactive. In addition, the outcome in assay [13], in [14], in assay [15] and in [16] was inactive. Moreover, the Potency entry in assay [6] was “inactive”.
As to `Nc1ccnc(=O)[nH]1`, the compound was classed as inactive in assay [1], in assay [2], in assay [3], in [4], in assay [8] and in assay [17]. Also, the compound was called inactive in [9], in [10], in [11], in assay [12], in assay [13] and in assay [14]. Besides, the result in assay [15] and in assay [16] was inactive. In addition, the Potency entry in assay [6] is “inactive”.
`Nc1nc(=O)n([C@@H]2O[C@H](CO)[C@@H](O)[C@@H]2F)cc1I`: the outcome in [1], in [2], in [3], in [4], in [8] and in assay [19] was inactive. The call in assay [9], in assay [18], in [10], in assay [11], in assay [12] and in assay [13] was inactive. Moreover, the call in [14], in assay [15] and in assay [16] was inactive.
For `COc1cc([N+](=O)[O-])ccc1N`, the compound was classed as inactive in [1], in [2], in assay [3], in assay [4], in assay [5] and in [7]. The compound was classed as inactive in assay [8], in assay [17], in assay [18], in assay [10], in [11] and in assay [12]. Further, the outcome in assay [13], in assay [14], in assay [15] and in [16] was inactive.

For the origin of these results see PubChem BioAssay (Tox21).
